# Source: PubChem BioAssay AID1508600 (Functional Genomics Laboratory (NCATS/FGL), 2020)
# About 3,700 (7%) of roughly 53,000 sequences were called active. This excerpt belongs to a sample that is enriched for actives. A number with no mark means an inactive call.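 Rule for the calls: active = gene knockdowns whose robust z-score for IL-1 alpha signal is at least 2 or at most -2, so actives lie on both sides; inactive = the rest.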
# Assay: Components of the Cytosolic LPS Sensing Pathway: Gene Identification via Genome-wide siRNA Screen;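 note: robust z of the log signal after scaling to non-targeting control siRNA wells of the plate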
# Settings: RAW264.7 macrophages, IL-1a HTRF, actives lie on both sides, screened at 100 nM (by protocol), cells primed 5 h with Pam3CSK4 first
# Procedure, shortened: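 Using IL-1a HTRF as read-out, the screen measured release from RAW264.7 cells after 48h siRNA knockdown (100 nM), 5 h Pam3CSK4 priming and 24 h cytosolic LipidA. Values were expressed relative to negative-control wells as robust z-scores.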
row,Sequence,z-score
1,CCAAAGAUACCAUUUUGCATT against Lypd8,0.599
2,GCUGCACAUUGUCCAUUAUTT against Car12,2.3 (active)
3,GCAGUGAUCAGGUAAUGAATT against Igf2,0.431
4,GCAAAACAUUUCCUGUCUGTT against Zfp316,-0.555
5,GGUGUCAUCCCUGAAAGAGTT against Tert,0.0314
6,GCUAACAUUGUAAAUGCACTT against Dmrta1,0.467
7,GAAGACUUCGUCCUAACAGTT against Ctsg,-0.195
8,GGAAGUACAGAAUUUUGAATT against Sft2d2,1.46
9,GGACUGUGCAACUUUGUGGTT against Timp3,-0.634
10,GAUGAAGAGGCAGGCCAAGTT against Nkx2-4,2.63 (active)
11,CGUGGAACAUAAGAAUGGATT against Gapdhs,0.269
12,GGUUGAAACUGCUCUCAAGTT against Prl2a1,1.77
13,CCUUUUAUAACUGCUCUCUTT against Jpt2,-1.01
14,CCACAAAGAAUGCAUUACUTT against Eml3,-0.912
15,CCUGUGAAUACUUUCACUCTT against Bok,0.115
16,GCAGGUGGUACGCAGACUATT against Ulk1,-0.0204
17,CGACUGGAAUCUAAUAACUTT against Fgf2,0.987
18,GCUGCACAAGUGCAUUUUUTT against Srp14,-1.34
19,GGAGGAAAUAUGUUAACUATT against Atp6ap2,1.22
20,GCACAAUUUCGUGUGAGCUTT against Sfxn5,0.643
21,GCUGGCGGAGCAAACUCAATT against Foxd3,0.756
22,CGUGCCAGACCUAUAGCUUTT against Mlxip,-0.226
23,GCCAUAUCAACUCAGAUCATT against Ssh2,5.04 (active)

row,Sequence,z-score
1,GCUACUAUUGUGUUCUGAATT against Drd1,2.24 (active)
2,GGAGCAUUUGUUUCCAAGATT against Cd38,-1.33
3,CCUCAGUUAUAGAUGAUCUTT against Rdh11,0.319
4,GGAUUCAGGGAACAGCAAUTT against Ntrk3,-3.08 (active)
5,GGAUGCCUAUCACAAGCAGTT against Pacsin1,-0.478
6,GACUUCAGACAAAUAGUGCTT against Lce1i,-1.24
7,GGUGCAUGAAGAGUUAAAATT against Jade1,1.5
8,GGCUCAAAACCACACCACUTT against Olfr477,-2.75 (active)
9,GGGUAGUUAUGACUAAAUUTT against Etl4,1.31
10,GGAGUUCAUUGUUUGGUUGTT against Nat2,0.593
11,GGACUUGGUUUAUGAAACATT against Kif9,-1.33
12,CGCAGACAACAAAGUAGAATT against Sars,0.738
13,GGCUUUAAAGAAUGAUUCATT against Cfap97,0.197
14,GGGCGUAGAAACAGCAACUTT against Ushbp1,-2.14 (active)
15,GCGGGACUUUAUCUCAUCCTT against Mfsd4b1,-0.815
16,CCCUUGAAGAUGAAACCAGTT against Smarca5,-0.277
17,GGAAGCGUAAAUAAGUGUCTT against Emp2,0.772
18,GGUGUAACACUCAUUUAUCTT against Ifitm3,2.88 (active)
19,GGCCAGAACCACCAAAGAATT against Zc2hc1a,-0.753
20,GGGAAGAGAAUGAGAUAAATT against F7,3.22 (active)
21,CCCUCAAUGCUGGAAAACCTT against Nol4,-1.43
22,GGCUCAACGGCUUAGGGAATT against B3gat3,1.42
23,CCUUAGAUAUCUACUGUAATT against Trim2,1.37

row,Sequence,z-score
1,GGUGCAUUUUCUAGAAUCATT against Usp45,0.933
2,GGACCUGAAACACGCCAAUTT against Cdk18,-0.35
3,GGACAUCCAGACAAUGAGGTT against Fam13b,-1.62
4,GGAGCUUAGCCUCUGUAUGTT against Gatd3a,-0.86
5,GCGAGUGACACAUCUUCUCTT against Klhl7,0.467
6,GGUGAUCACAAAUAUGAUGTT against Ubxn2b,-0.173
7,GGCCAGAGGACUAUGUUAUTT against C1s2,1.24
8,GGGACAACCCAUCAACAAUTT against Catsper1,-0.614
9,GGUGCAAGUUUUGGUGGGATT against Etfbkmt,0.35
10,GGUGCUGUGUGAGCUUUCATT against Zfp85os,-1.47
11,CCACCUGACUUUUGGAAGATT against Coro1b,-1.8
12,GGACACCAACAUAUUGUUCTT against Slc13a2,-0.128
13,GGACUGAGUCAGAUUUACATT against Foxn2,-0.622
14,GGCCCAGGUGGAUAGUUAUTT against Cep120,2.03 (active)
15,GCUACUGUGUCGGUCACAUTT against Olfr514,0.753
16,CCUCAUGGAUGUUCGUAGATT against P2ry10,0.452
17,GCAACAAGAGGGCAGAAUGTT against Olfr518,-2.22 (active)
18,GGUGAUCCAAGACUUCCAGTT against Actl6b,1.16
19,GGUUCAUUGUGUCUCUGGCTT against Grk1,-0.378
20,GGACUCAGAAGAAAUGGACTT against Osbpl6,0.109
21,CCCUCUCUUUGGAUACACATT against Tenm4,-2.98 (active)
22,GGCUGUUUCCAAAAAGAAGTT against H1f5,-1.14
23,GCUGGCAGUUUGUAAGUAGTT against Faxc,-0.653
